Records with an inconclusive call do not appear. Where a call stands in place of a potency, no number is given. Active and inactive are the calls of the source. Unless noted, the call rests on the fitted dose curve; in most records, active means well fitted curve in the direction sought with a large enough effect in the repeat runs; inconclusive means weak or mixed curves; inactive means no such curve, though single readings can be large; an effect the other way counts as inactive or inconclusive.
How the values were obtained:
[1] = qHTS assay to identify aromatase inhibitors - cell viability counter screen (AID 743084);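 further: cells stimulated with testosterone during compound exposure; nearly all actives have a fitted effect of over 55% in size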; further: potency means the concentration at half of the fitted maximal effect
[2] = target: Aryl hydrocarbon receptor (Homo sapiens) (UniProt P35869); assay: qHTS assay to identify small molecule that activate the aryl hydrocarbon receptor (AhR) signaling pathway (AID 743085); further: nearly all actives have a fitted effect of over 15% in size; further: potency means the concentration at half of the fitted maximal effect;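 on activation: HG2L7.5c1 human HepG2 liver cells with stably integrated DRE-driven firefly reporter; series mostly up to about 70 µM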
Outline: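 Steps: seed HepG2-AhR-luc cells; allow 5 h at 37C; pin-transfer test compound or vehicle; incubate 24 h at 37C; add viability dye (30 min, 37C) and read fluorescence; add luciferase substrate (30 min, RT) and read luminescence.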

[3] = qHTS assay to identify small molecule antagonists of the peroxisome proliferator-activated receptor gamma (PPARg) signaling pathway - cell viability counter screen (AID 743194); further: nearly all actives have a fitted effect of over 55% in size
Outline: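 Cytotoxicity counter screen in PPARg-bla HEK293H cells, same wells as reporter assay. Compounds plus 50 nM rosiglitazone (final) for 17 h at 37 C, then viability read by CellTiter-Glo luminescence.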

[4] = qHTS assay for small molecule agonists of the antioxidant response element (ARE) signaling pathway (AID 743202; active means well fitted activation curve with a large enough effect in the signal ratio in the repeat runs, not every such curve was filed as active; the % refers to the signal ratio; further: potency means the concentration at half of the fitted maximal effect)
Outline: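 HepG2 ARE-bla cells; 16 h treatment at 37 C; FRET-based beta-lactamase fluorescence read after 2 h substrate incubation at room temperature.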

[5] = qHTS assay for small molecule agonists of the antioxidant response element (ARE) signaling pathway - cell viability counter screen (AID 743203; calls by dose curve; further: nearly all actives have a fitted effect of over 55% in size)
Outline: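 Cytotoxicity was tested in parallel with the ARE reporter screen. ARE-bla HepG2 cells were exposed to compounds for 16 hrs, and viability was taken from CellTiter-Glo luminescence.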

[6] = qHTS assay for small molecule activators of the heat shock response signaling pathway - cell viability counter screen (AID 743209); further: nearly all actives have a fitted effect of over 50% in size
Outline: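 Cytotoxicity counter screen run in parallel with the HSE beta-lactamase reporter, using the same wells. HeLa HSE-bla cells received compound for 5 h at 37 C; ATP-based CellTiter-Glo luminescence was measured after 30 min at room temperature.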

[7] = qHTS assay to identify small molecule agonists of the peroxisome proliferator-activated receptor delta (PPARd) signaling pathway - cell viability counter screen (AID 743211); further: nearly all actives have a fitted effect of over 55% in size
Outline: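 Viability of GeneBLAzer PPARd UAS-bla HEK293H cells was assessed after 17 h compound incubation at 37C, using CellTiter-Glo reagent added after the reporter read and luminescence recorded 30 min later.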

[8] = target: Peroxisome proliferator-activated receptor delta (Homo sapiens) (UniProt Q03181); assay: qHTS assay to identify small molecule agonists of the peroxisome proliferator-activated receptor delta (PPARd) signaling pathway (AID 743212; calls by dose curve; further: potency means the concentration at half of the fitted maximal effect)
Outline: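 Tox21 library screened in GeneBLAzer PPARd UAS-bla HEK293H cells. After compound treatment at 37 C, a FRET-based beta-lactamase substrate was applied for 2 h and fluorescence recorded.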

[9] = target: Peroxisome proliferator-activated receptor delta (Homo sapiens) (UniProt Q03181); assay: qHTS assay to identify small molecule antagonists of the peroxisome proliferator-activated receptor delta (PPARd) signaling pathway (AID 743215; active means well fitted inhibition curve with a large enough effect in the signal ratio in the repeat runs, not every such curve was filed as active; the % refers to the signal ratio;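 further: cells stimulated with agonist L165041 at 300 nM final during compound exposure; series mostly up to about 62 µM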)
Outline: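 Cells: HEK293H with a UAS-driven beta-lactamase reporter responsive to PPARd. Compounds were co-added with L165041 (300 nM, final) and incubated 17 h at 37 C before a 2 h room-temperature FRET substrate step and fluorescence reading.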

[10] = target: Bile acid receptor (Homo sapiens) (UniProt Q96RI1); assay: qHTS assay to identify small molecule antagonists of the farnesoid-X-receptor (FXR) signaling pathway (AID 743217; active means well fitted inhibition curve with a large enough effect in the signal ratio in the repeat runs, not every such curve was filed as active; the % refers to the signal ratio)
Outline: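 Cells carrying a UAS-driven beta-lactamase reporter (GeneBLAzer FXR-UAS-bla HEK 293T) were plated and rested 5 h at 37 °C. Compounds in DMSO were added alongside chenodeoxycholic acid agonist at 50 uM final and left 16 h at 37 °C before FRET substrate readout.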

[11] = qHTS assay to identify small molecule agonists of the farnesoid-X-receptor (FXR) signaling pathway - cell viability counter screen (AID 743218); further: nearly all actives have a fitted effect of over 45% in size; further: potency means the concentration at half of the fitted maximal effect
Outline: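 Cells were seeded, left 5 h at 37 C and 5% CO2, then dosed with compound in DMSO for 16 h. After the beta-lactamase FRET read, CellTiter-Glo was added and luminescence measured 30 min later.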

[12] = target: Bile acid receptor (Homo sapiens) (UniProt Q96RI1); assay: qHTS assay to identify small molecule agonists of the farnesoid-X-receptor (FXR) signaling pathway (AID 743220; active means well fitted activation curve with a large enough effect in the signal ratio in the repeat runs, not every such curve was filed as active; the % refers to the signal ratio)
Outline: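 FXR-UAS-bla HEK 293T cells carrying a UAS-driven beta-lactamase reporter were plated for 5 h at 37C/5% CO2, then exposed to DMSO-dissolved Tox21 10K compounds for 16 h at 37C. A LiveBLAzer B/G FRET substrate was loaded for 2 h at room temperature before fluorescence reading.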

[13] = qHTS assay to identify small molecule antagonists of the farnesoid-X-receptor (FXR) signaling pathway - cell viability counter screen (AID 743221; active means well fitted cell-killing curve with a large enough effect in the repeat runs, not every such curve was filed as active; further: nearly all actives have a fitted effect of over 50% in size)
Outline: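 Quantitative HTS of the Tox21 10K library run in parallel with the beta-lactamase reporter read. HEK 293T cells carrying a UAS-driven bla reporter got compound and 50 uM CDCA (final) for 16 h; ATP-based luminescence followed.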

[14] = target: Vitamin D3 receptor (Homo sapiens) (UniProt P11473); assay: qHTS assay to identify small molecule agonists of the vitamin D receptor (VDR) signaling pathway (AID 743222; calls by dose curve)
Outline: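 Cells carrying a VDR-driven beta-lactamase reporter are seeded at 2,000 per well and rested 4 h. Compounds in DMSO are added for 16 h at 37C, and FRET substrate fluorescence is measured after 2 h at room temperature.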

[15] = target: Vitamin D3 receptor (Homo sapiens) (UniProt P11473); assay: qHTS assay to identify small molecule antagonists of the vitamin D receptor (VDR) signaling pathway (AID 743223; active means well fitted inhibition curve with a large enough effect in the signal ratio in the repeat runs, not every such curve was filed as active; the % refers to the signal ratio)
Outline: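 Fluorescence from LiveBLAzer B/G FRET substrate, read after 2 h at room temperature, reflects beta-lactamase reporter activity in VDR-bla cells treated 16 h at 37C with compounds and agonist 1alpha,25-dihydroxyvitamin D3 (3 nM final).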

[16] = target: Peroxisome proliferator-activated receptor gamma (Homo sapiens) (UniProt P37231); assay: qHTS assay to identify small molecule agonists of the peroxisome proliferator-activated receptor gamma (PPARg) signaling pathway (AID 743094; active means well fitted activation curve with a large enough effect in the signal ratio in the repeat runs, not every such curve was filed as active; the % refers to the signal ratio; further: potency means the concentration at half of the fitted maximal effect)
Outline: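 Cells from the PPARg UAS-bla HEK293H line are plated and incubated 5 h at 37C. Compounds in DMSO are pinned in and left 17 h at 37C. LiveBLAzer B/G substrate is then added for 1 h at room temperature before fluorescence is measured.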

[17] = qHTS assay for small molecule activators of the heat shock response signaling pathway (AID 743210; active means well fitted activation curve with a large enough effect in the signal ratio in the repeat runs, with a control signal flat, not every such curve was filed as active; the % refers to the signal ratio;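 further: HeLa cells with beta-lactamase reporter driven by heat shock elements; series mostly up to about 63 µM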)
Outline: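 Following overnight attachment, HSE-bla HeLa cells received test compounds for 5 h at 37 C; beta-lactamase activity was then detected via FRET substrate fluorescence.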

[18] = qHTS assay to identify small molecule antagonists of the peroxisome proliferator-activated receptor delta (PPARd) signaling pathway - cell viability counter screen (AID 743213); further: nearly all actives have a fitted effect of over 50% in size; further: potency means the concentration at half of the fitted maximal effect
Outline: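 PPARd-bla HEK293H cells were treated with compounds plus agonist L165041 (300 nM final) for 17 h at 37 C. Viability was then read in the same wells by CellTiter-Glo luminescence after 30 min at room temperature.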

[19] = target: Peroxisome proliferator-activated receptor gamma (Homo sapiens) (UniProt P37231); assay: qHTS assay to identify small molecule antagonists of the peroxisome proliferator-activated receptor gamma (PPARg) signaling pathway (AID 743191; calls by dose curve; further: nearly all actives have a fitted effect of over 30% in size; further: potency means the concentration at half of the fitted maximal effect)
Outline: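 GeneBLAzer PPARg UAS-bla HEK293H cells, 5 h post-plating, exposed to compounds 17 h at 37C. LiveBLAzer B/G FRET substrate added for 1 h at room temperature; beta-lactamase reporter read by fluorescence intensity.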

Sequence of Aryl hydrocarbon receptor (Homo sapiens) (P35869 whole entry, looked up): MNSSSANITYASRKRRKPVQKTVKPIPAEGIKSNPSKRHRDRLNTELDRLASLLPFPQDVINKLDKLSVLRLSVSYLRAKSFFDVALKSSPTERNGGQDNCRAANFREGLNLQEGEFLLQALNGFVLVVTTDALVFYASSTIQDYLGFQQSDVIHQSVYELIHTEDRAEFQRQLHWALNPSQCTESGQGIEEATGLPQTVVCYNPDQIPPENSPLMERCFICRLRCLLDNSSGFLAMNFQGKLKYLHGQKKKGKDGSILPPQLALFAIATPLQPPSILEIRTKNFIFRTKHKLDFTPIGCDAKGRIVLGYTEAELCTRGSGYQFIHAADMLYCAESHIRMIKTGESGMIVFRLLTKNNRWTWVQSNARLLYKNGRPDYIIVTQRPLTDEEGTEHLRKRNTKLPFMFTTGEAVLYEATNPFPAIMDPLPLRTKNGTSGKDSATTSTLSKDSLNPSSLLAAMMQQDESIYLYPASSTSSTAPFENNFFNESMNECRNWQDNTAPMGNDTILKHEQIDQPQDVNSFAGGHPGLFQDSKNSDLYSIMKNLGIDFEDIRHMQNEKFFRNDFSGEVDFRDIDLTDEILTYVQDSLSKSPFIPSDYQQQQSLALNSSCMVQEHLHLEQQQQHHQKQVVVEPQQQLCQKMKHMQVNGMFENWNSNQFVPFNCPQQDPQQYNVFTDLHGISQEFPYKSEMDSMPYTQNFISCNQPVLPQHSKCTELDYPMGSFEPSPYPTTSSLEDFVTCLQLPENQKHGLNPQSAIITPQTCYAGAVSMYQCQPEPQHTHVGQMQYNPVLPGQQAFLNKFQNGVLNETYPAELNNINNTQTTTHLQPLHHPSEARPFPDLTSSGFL
Sequence of Peroxisome proliferator-activated receptor delta (Homo sapiens) (Q03181 whole entry, looked up): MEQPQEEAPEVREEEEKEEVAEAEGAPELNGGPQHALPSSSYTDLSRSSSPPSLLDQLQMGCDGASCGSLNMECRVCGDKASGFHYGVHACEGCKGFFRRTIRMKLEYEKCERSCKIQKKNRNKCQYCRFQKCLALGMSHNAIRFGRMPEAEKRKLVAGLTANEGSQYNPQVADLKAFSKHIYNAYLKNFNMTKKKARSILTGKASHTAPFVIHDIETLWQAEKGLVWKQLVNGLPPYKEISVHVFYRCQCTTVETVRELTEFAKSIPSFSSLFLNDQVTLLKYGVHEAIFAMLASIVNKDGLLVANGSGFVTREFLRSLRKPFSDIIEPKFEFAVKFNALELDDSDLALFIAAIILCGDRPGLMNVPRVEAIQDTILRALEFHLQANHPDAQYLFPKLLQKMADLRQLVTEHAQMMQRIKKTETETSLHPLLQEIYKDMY
Sequence of Vitamin D3 receptor (Homo sapiens) (P11473 whole entry, looked up): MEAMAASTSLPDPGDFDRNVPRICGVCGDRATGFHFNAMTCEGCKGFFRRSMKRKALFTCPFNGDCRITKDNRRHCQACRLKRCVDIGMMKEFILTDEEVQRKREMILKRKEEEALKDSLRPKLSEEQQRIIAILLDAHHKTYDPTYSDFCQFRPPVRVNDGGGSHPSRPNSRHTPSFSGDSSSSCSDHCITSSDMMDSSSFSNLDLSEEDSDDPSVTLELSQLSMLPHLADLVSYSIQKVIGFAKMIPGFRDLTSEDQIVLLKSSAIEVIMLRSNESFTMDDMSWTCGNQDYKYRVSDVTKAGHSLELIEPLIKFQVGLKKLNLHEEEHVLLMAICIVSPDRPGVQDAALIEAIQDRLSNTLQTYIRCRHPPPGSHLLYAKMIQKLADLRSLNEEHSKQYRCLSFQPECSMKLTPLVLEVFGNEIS
Sequence of Bile acid receptor (Homo sapiens) (Q96RI1 whole entry, looked up): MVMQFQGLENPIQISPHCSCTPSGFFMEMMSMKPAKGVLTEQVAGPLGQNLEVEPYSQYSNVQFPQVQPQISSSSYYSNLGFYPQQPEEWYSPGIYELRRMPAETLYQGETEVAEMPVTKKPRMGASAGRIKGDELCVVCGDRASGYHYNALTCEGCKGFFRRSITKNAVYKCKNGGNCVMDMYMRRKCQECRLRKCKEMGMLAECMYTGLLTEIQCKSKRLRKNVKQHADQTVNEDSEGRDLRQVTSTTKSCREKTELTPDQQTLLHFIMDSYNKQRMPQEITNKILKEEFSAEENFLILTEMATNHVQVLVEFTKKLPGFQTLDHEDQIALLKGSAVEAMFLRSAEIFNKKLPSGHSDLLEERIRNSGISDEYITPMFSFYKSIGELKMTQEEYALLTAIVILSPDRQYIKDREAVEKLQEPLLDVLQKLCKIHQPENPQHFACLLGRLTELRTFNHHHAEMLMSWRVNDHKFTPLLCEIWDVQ
Sequence of Peroxisome proliferator-activated receptor gamma (Homo sapiens) (P37231 whole entry, looked up): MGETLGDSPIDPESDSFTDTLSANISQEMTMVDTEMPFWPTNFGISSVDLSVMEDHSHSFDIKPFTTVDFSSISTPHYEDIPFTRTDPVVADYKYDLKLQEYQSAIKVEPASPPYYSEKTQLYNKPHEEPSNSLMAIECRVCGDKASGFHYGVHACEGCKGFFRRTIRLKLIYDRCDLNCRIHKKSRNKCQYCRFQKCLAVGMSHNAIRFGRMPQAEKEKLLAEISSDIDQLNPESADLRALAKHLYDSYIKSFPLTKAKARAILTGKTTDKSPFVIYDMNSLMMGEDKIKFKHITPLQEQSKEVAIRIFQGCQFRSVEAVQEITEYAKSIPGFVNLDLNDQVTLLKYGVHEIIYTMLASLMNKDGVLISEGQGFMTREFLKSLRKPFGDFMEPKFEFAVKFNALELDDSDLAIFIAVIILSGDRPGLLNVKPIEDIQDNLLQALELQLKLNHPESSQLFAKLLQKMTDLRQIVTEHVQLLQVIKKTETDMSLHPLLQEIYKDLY

SMILES | Potency [1] | Potency [2] | Potency [3] | Potency [4] | Potency [5] | Potency [6] | Potency [7] | Potency [8] | Potency [9] | Potency [10] | Potency [11] | Potency [12] | Potency [13] | Potency [14] | Potency [15] | Potency [16] | Potency [17] | Potency [18] | Potency [19]
O=C(O)c1ccc(OCCCOc2ccc(C(=O)O)cc2)cc1 | inactive | inactive | inactive | inactive | inactive | inactive | inactive | inactive | inactive | inactive | inactive | inactive | inactive | inactive | inactive |  |  |  | 
NC1[C@H]2CN(c3nc4c(cc3F)c(=O)c(C(=O)O)cn4-c3ccc(F)cc3F)C[C@@H]12 (stereo not given in full) | inactive | inactive | inactive | 8.41 µM (active) | inactive | inactive | inactive | 29.8 µM (active) |  |  | inactive |  | inactive |  |  | 23.9 µM (active) | inactive | inactive | 
CC=C(Cl)Cl | inactive | inactive |  | inactive |  | inactive |  | inactive | inactive |  |  |  | inactive | inactive | inactive | inactive | inactive | inactive | inactive
CC(=O)Oc1ccc([N+](=O)[O-])cc1CCl | 27.3 µM (active) | inactive | inactive |  |  | inactive | inactive | inactive | inactive | inactive |  | inactive | inactive |  |  | inactive | inactive | inactive | 
O=C1c2ccccc2C(=O)N1CCc1noc(-c2ccc(CN3CCCCCC3)s2)n1 | inactive | 6.29 µM (active) | inactive | 6.29 µM (active) | inactive | inactive | inactive | inactive |  | inactive | inactive |  | inactive |  |  | inactive | inactive | inactive | 
CN(C)CCC=C1c2ccccc2C=Cc2ccccc21 | inactive | inactive | inactive |  |  | inactive |  |  | inactive |  | 11.9 µM (active) |  |  | inactive | inactive |  |  | 23.7 µM (active) | 
CC(C)C(O)(c1ccc(OC(F)(F)F)cc1)c1cncnc1 (stereo not given) | inactive | inactive | inactive |  | inactive | inactive | inactive |  |  |  | inactive |  | inactive | inactive | inactive |  |  |  | 
C=CC(=O)[O-].C=CC(=O)[O-].[Zn+2] | inactive | inactive | inactive |  | inactive | inactive | inactive | inactive | inactive |  | inactive |  | inactive | inactive | inactive | inactive |  | inactive | 
C/C=C(/C(=C/C)c1ccc(O)cc1)c1ccc(O)cc1 | inactive | inactive |  | 15 µM (active) | inactive |  |  | inactive |  |  |  | inactive |  | inactive |  | inactive |  |  | 29.8 µM (active)
